Only some compounds are listed: those with a hit (about 14% of all), similar ones and a draw of the others.
NS1 inh: qHTS Assay for Inhibitors of Influenza NS1 Protein Function. Potency, µM (titrated, usually from 46.1 µM), inactives show at the highest dose activity, positive = more growth. 270,000 compounds, 0.4% hits. AID 2326, 2010; calls by dose curve; note: potency is the fitted concentration of half-maximal effect; actives are rising curves; nearly all actives have a fitted effect of over 50% in size
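A cell-based growth assay was used: compounds that relieve NS1-induced slow growth of budding yeast raise OD600. Assay medium was yeast nitrogen base with ammonium sulphate and -URA supplement, pH 6.0, with 2% galactose.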
Cycloheximide cs: Cycloheximide Counterscreen for Small Molecule Inhibitors of Shiga Toxin; cell reporter, cycloheximide protein synthesis inhibition counterscreen; max response, %; 300,000 compounds, 12% hits; in the data active = max response mostly above about 13%, no sharp cut-off; inactive = mostly below about 14%; note: read at 38.3 µM for the half of the compounds with a filed dose; 0% is about no effect
FBPA Giardia inh: qHTS Assay for Inhibitors of Fructose-1,6-bisphosphate Aldolase from Giardia Lamblia. purified Giardia FBPA. Potency, µM (top dose mostly 59.6 µM), without a hit: at the highest dose activity, negative = inhibition, usual class: inhibitors. 290,000 compounds, 0.71% hits. AID 2451, 2010; note: potency is the fitted concentration of half-maximal effect; % is set by controls: 0 for no effect and ±100 for the full control effect; nearly all actives have a fitted effect of over 55% in size
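40 nM FBPA preincubated 10 min at RT with compound (up to 57.5 uM final), then substrate plus GAPDH/TPI/NAD/arsenate coupling and diaphorase/resazurin added. Fluorescence read after 20 min at RT, 525/598 nm.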
LmPK inhibitor: qHTS Assay for Inhibitors of Leishmania Mexicana Pyruvate Kinase (LmPK); Q27686; purified LmPK, Kinase-Glo ATP luminescence, 1 h; Potency, µM (series often up to 57.5 µM), for the others: at the highest dose activity change, negative = inhibition, usual class: inhibitors; 290,000 compounds, 0.37% hits; note: potency is the fitted concentration of half-maximal effect; % is set by controls: 0 for no effect and ±100 for the full control effect
Target sequence (Q27686 whole entry, looked up): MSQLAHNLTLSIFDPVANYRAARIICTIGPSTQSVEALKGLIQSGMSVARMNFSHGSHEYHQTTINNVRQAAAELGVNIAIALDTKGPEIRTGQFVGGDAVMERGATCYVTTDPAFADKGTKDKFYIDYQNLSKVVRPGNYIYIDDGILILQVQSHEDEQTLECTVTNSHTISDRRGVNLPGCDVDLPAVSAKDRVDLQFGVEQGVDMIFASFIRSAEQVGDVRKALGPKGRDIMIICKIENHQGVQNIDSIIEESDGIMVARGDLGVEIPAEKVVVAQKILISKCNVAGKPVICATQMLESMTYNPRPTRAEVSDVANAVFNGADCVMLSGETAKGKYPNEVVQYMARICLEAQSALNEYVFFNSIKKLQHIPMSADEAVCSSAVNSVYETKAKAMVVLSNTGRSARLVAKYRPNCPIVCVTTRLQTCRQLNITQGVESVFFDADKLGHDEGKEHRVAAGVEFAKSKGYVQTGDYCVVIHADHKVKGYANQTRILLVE
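Pyruvate kinase activity monitored as ATP production (luciferase luminescence). Conditions: 0.1 nM enzyme, 0.5 mM PEP, 0.1 mM ADP, 1 h, RT; normalized against uninhibited and no-enzyme wells.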
Shiga toxin inh: A qHTS for Small Molecule Inhibitors of Shiga Toxin; Vero cells, Shiga toxin protein synthesis inhibition reporter; inhibition, % at 38.7 µM; 290,000 compounds, 9.2% hits; AID 2315, 2010; in the data active = inhibition mostly above about 28%, no sharp cut-off; inactive = mostly below about 43%; note: 0% is about no effect
* marks the source's active call; other numbers are inactive results; [ ] = another dose, or the depositor's remark. Unless noted, calls come from the whole dose curve; as a rule, active = well fitted curve in the direction sought with a large enough effect; inconclusive = small, poorly fitted or top-dose-only effect, or another doubt; inactive = no such curve, though single readings can be large; an effect the other way counts as inactive or inconclusive.

`O=C(COC(=O)c1ccc(O)cc1)NC1CCCC1` gave NS1 inh 2%, Cycloheximide cs 19, FBPA Giardia inh 8%, LmPK inhibitor 3% and Shiga toxin inh 16.
Cc1ccccc1C(=O)Nc1ccc2c(c1)OCO2 was read as NS1 inh -16%, Cycloheximide cs 30*, FBPA Giardia inh -4%, LmPK inhibitor inconclusive and Shiga toxin inh 70.
For Fc1ccccc1NC(=S)N/N=C/c1ccccc1Br the results were NS1 inh -1%, Cycloheximide cs 22*, FBPA Giardia inh 5%, LmPK inhibitor 4% and Shiga toxin inh 70.
`O=C(CN1C(=O)S/C(=C\C=C\c2ccccc2)C1=O)NC1CCS(=O)(=O)C1` (centres undefined) gave NS1 inh 1%, Cycloheximide cs 48*, FBPA Giardia inh -10%, LmPK inhibitor -1% and Shiga toxin inh 46*.
`COc1cccc(CNc2nccs2)c1O` gave NS1 inh 9%, Cycloheximide cs 24*, FBPA Giardia inh 4% and LmPK inhibitor 2%.
For COc1cc2c(cc1OC)CN(C(=O)C1CCCN1S(=O)(=O)c1ccc(F)cc1)CC2 (centres undefined) the results were NS1 inh -3%, Cycloheximide cs 4, LmPK inhibitor -3% and Shiga toxin inh 2.
For CC(=O)OC[C@H]1O[C@@H](CCO/N=C2/[C@H]3O[C@@H]3[C@@H](O)[C@H]3[C@H]2CCn2c(=O)n(-c4ccccc4)c(=O)n23)C=C[C@@H]1OC(C)=O the results were FBPA Giardia inh 0%[12.9 µM].
For Nc1nn(-c2ccccc2)c(N)c1N=Nc1ccccc1F the results were NS1 inh -39%, Cycloheximide cs 50*, FBPA Giardia inh -4%, LmPK inhibitor 0% and Shiga toxin inh active.
For C/C(=C\COc1c2ccoc2cc2oc(=O)ccc12)CCC(O)C(C)(C)O (centres undefined) the results were Cycloheximide cs -8, FBPA Giardia inh -9% and Shiga toxin inh 3.
For CCOC(=O)Cn1c(-c2ccc(Cl)nc2)nc2ccccc21 the results were NS1 inh -7%, Cycloheximide cs -3, FBPA Giardia inh 2%, LmPK inhibitor -3% and Shiga toxin inh 16.
`Cc1cc(C(C)(C)C)ccc1OCCCCN1CCCC1` gave NS1 inh 7%, Cycloheximide cs 30*, FBPA Giardia inh -16%, LmPK inhibitor -3% and Shiga toxin inh 6.
Screening CC(=O)Nc1ccc(/C=C/c2ccc3cccc([N+](=O)[O-])c3n2)cc1 returned NS1 inh 7%, Cycloheximide cs 23*, FBPA Giardia inh -20%, LmPK inhibitor -2% and Shiga toxin inh 75*.
Screening COc1cc(C2C(C#N)=C(N)OC3=C2C(=O)CCC3)cc2c1OCO2 (centres undefined) returned NS1 inh 5%, Cycloheximide cs -3, FBPA Giardia inh -8%, LmPK inhibitor 2% and Shiga toxin inh 2.
`CCc1ccc(C(=O)COC(=O)c2cncc(Br)c2)cc1` gave Cycloheximide cs 40*, FBPA Giardia inh 2%, LmPK inhibitor -2% and Shiga toxin inh 33.
Screening O=C(N/N=C/c1cc2c(cc1Cl)OCO2)c1ccc2c(c1)OCCO2 returned NS1 inh 3%, Cycloheximide cs 42*, FBPA Giardia inh -10%, LmPK inhibitor 1% and Shiga toxin inh 70*.
Cc1ccc(NCc2ccccc2O)c(C)c1 was read as Cycloheximide cs 20*, FBPA Giardia inh -5%, LmPK inhibitor 11% and Shiga toxin inh 48*.
Screening N#Cc1ccc(C(=O)NNC(=O)c2ccncc2)cc1 returned NS1 inh -1%, Cycloheximide cs 1, FBPA Giardia inh -11%, LmPK inhibitor 2% and Shiga toxin inh -14.
For O=C(O)c1ccc(/C=C2\CCCc3c2nc2ccccc2c3C(=O)O)cc1 the results were NS1 inh 15%, Cycloheximide cs -3, FBPA Giardia inh -14%, LmPK inhibitor 5% and Shiga toxin inh -8.
Screening COc1cccc(-c2ocnc2C(=O)Nc2ccc(N3CCOCC3)cc2N2CCOCC2)c1 returned NS1 inh 11%, Cycloheximide cs -3, FBPA Giardia inh -4%, LmPK inhibitor -6% and Shiga toxin inh 1.
For Oc1ccccc1-c1nc(NCc2ccco2)c2ccccc2n1 the results were NS1 inh -1%, Cycloheximide cs 25*, FBPA Giardia inh -1%, LmPK inhibitor 1% and Shiga toxin inh 36*.
`CCOc1ccc(-c2nnc(SCC(=O)N3CCOCC3)o2)cc1` gave NS1 inh -5%, Cycloheximide cs 24*, FBPA Giardia inh 11%, LmPK inhibitor -6% and Shiga toxin inh 69*.
For Cc1ccnc2nc(C(=O)Nc3ccc4c(c3)OCO4)nn12 the results were NS1 inh -6%, Cycloheximide cs 27*, FBPA Giardia inh -5%, LmPK inhibitor 16µM* and Shiga toxin inh 75*.
`COc1ccc(CSC2=NCCN2)cc1Br` gave NS1 inh -6%, Cycloheximide cs -3, FBPA Giardia inh inconclusive, LmPK inhibitor -6% and Shiga toxin inh -9.
`O=C(N/N=C/c1nn(-c2ccccc2)cc1-c1ccc(Cl)cc1)c1ccncc1` gave NS1 inh 2%, Cycloheximide cs 9, FBPA Giardia inh 3%, LmPK inhibitor 5% and Shiga toxin inh 17.
For COc1ccc(-n2c(SC)nc3ccccc3c2=O)cc1 the results were NS1 inh -14%, Cycloheximide cs 2, FBPA Giardia inh 3%, LmPK inhibitor -8% and Shiga toxin inh 3.
Screening Cc1cc(NC(=O)c2cc(-c3ccc(OC(C)C)cc3)nc3ccccc23)no1 returned NS1 inh -7%, Cycloheximide cs 20*, FBPA Giardia inh 3%, LmPK inhibitor 5% and Shiga toxin inh 39.
`CN1CCN(c2ncc3nc(-c4cn(C)c5ccccc45)c(=O)n(Cc4cccs4)c3n2)CC1` gave FBPA Giardia inh 5%.
Screening COc1ccc(OCC(=O)NC2CCCCCCC2)cc1 returned NS1 inh -15%, Cycloheximide cs 27*, FBPA Giardia inh 5%, LmPK inhibitor -5% and Shiga toxin inh 42*.
Screening Cc1[nH]c2ccccc2c1/C=N\NC(=O)c1ccco1 returned NS1 inh 0%, Cycloheximide cs 30*, LmPK inhibitor -6% and Shiga toxin inh 57*.

Screening results (PubChem BioAssay)
